M1 antag – human M1 muscarinic receptor antagonists, primary screen, CHO-K1 cells, Fluo-8 calcium fluorescence, 1536-well | CHO-K1 hM1, ACh EC80 antagonist | 360,000 compounds, 1.3% hits | inhibition, % at 3 µM;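 active means percent inhibition above its own plate's cutoff, namely the mean of that plate's compound wells plus 3 SD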;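 further: peak over basal fluorescence ratio during 140 s after agonist addition; 0% = ACh EC80 plus DMSO and 100% = DMSO alone without agonist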
Target sequence (P11229 whole entry, looked up): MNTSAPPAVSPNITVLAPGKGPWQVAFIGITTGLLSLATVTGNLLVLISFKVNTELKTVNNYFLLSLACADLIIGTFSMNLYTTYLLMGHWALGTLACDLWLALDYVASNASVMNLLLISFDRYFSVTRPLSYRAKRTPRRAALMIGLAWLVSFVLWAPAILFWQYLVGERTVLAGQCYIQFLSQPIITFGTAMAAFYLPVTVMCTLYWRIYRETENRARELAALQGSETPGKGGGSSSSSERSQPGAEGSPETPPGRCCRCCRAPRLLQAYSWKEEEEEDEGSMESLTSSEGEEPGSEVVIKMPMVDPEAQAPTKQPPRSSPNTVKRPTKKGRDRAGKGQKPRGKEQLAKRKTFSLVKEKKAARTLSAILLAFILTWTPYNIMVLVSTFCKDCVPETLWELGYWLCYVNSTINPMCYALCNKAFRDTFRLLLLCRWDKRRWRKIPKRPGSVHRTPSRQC
CHO-K1 Ca PAM – nonselective calcium activators in parental CHO-K1 cells, primary screen, counter-screen for M1 PAM project, cell-based, Fluo-8 calcium fluorescence, full deck, 1536-well; ATP EC20; 0% at ATP EC20, 100% at ATP max; activation, % at 3 µM; 360,000 compounds, 0.02% hits;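 active means activation above the run cutoff, the mean activation of all test compounds plus 3 SD, cut at about 40% in these data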;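 further: peak over basal fluorescence ratio in a 140 s read after ATP addition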
M1 ag parental – counter-screen for M1 agonists: effect in parental CHO-K1 cells | 360,000 compounds, 0.48% hits | activation, % at 3 µM | AID 602248, 2012 | Fluo-8 calcium fluorescence; scaled to maximal ATP response, vehicle zero; in the data active means activation above about 15%;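 further: untransfected CHO-K1 host cells lacking M1 receptor as counterscreen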
M1 PAM – human M1 muscarinic receptor positive allosteric modulators, primary screen, CHO-K1 cells, Fluo-8 calcium fluorescence, 1536-well. Muscarinic acetylcholine receptor M1 (Homo sapiens), P11229. CHO-K1 hM1, ACh EC20; 0% = ACh EC20, 100% = maximal ACh. activation, % at 3 µM. 360,000 compounds, 0.088% hits. AID 588819, 2011; in the data active means activation above about 19%, passing the limit was not always enough
CHRM1 agonist – human M1 muscarinic receptor agonists, primary screen, Fluo-8 calcium fluorescence, CHO-K1 cells, HTS; AID 588814, 2011; Muscarinic acetylcholine receptor M1 (Homo sapiens), P11229; activation, % at 3 µM; CHO-K1 hM1, agonist mode; 0% DMSO, 100% acetylcholine EC100; 360,000 compounds, 0.33% hits;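 active means activation above the run's mean compound activation plus 3 SD, cut at about 16% in these data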;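 further: peak over basal fluorescence ratio within a 140 s kinetic read after compound addition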
CHO-K1 Ca antag – nonselective inhibitor or artifact in parental CHO-K1 cells | ATP-induced calcium, Fluo-8 fluorescence | inhibition, % at 3 µM | 360,000 compounds, 0.6% hits;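 active means inhibition above a per-plate cutoff, the plate's mean sample inhibition plus 3 SD, cut at about 24% in these data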;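 further: 0% = DMSO plus EC80 ATP and 100% = DMSO alone without ATP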
Active calls of the source: *. Shown are actives, neighbours in structure and some others; about 2.3% of the full set was active somewhere.

SMILES | M1 antag | CHO-K1 Ca PAM | M1 ag parental | M1 PAM | CHRM1 agonist | CHO-K1 Ca antag
CC1(C(=O)NCCCN2CCOCC2)Oc2cccnc2NC1=O (stereo not given) | 35 | -15 | 0 | -17 | -9 | 3
C/C(=N\OCc1ccc(C#N)cc1)c1ccc(S(=O)(=O)N(C)C)cc1 | 28 | -7 | 15* | -18 | -3 | 9
Cc1nnc(SCC(=O)Nc2ncc(S(=O)(=O)c3ccc([N+](=O)[O-])cc3)s2)s1 | -11 | 44* | 1 | 11 | -4 | 1
O=C(OCc1ccccc1)N1CCC2CC1c1cc(N3CCCCC3)ccc12 (stereo not given) | 34* | 13 | 0 | -28 | -11 | -11
CC1(c2ccc(OC(F)F)cc2)NC(=O)N(CC(=O)Nc2cccnc2Cl)C1=O (stereo not given) | 19 | -16 | 33* | -8 | 44* | -1
O=S(=O)(c1ccc(Cl)c(Cl)c1)c1snnc1-c1ccccc1 | 75* | 6 | 1 | -21 | -4 | -12
COCCNC(=O)C1CCCN(S(=O)(=O)c2cccc3nsnc23)C1 (stereo not given) | -4 | -2 | 1 | 2 | -3 | -7
COc1cc2[nH]c(=O)n(CCCC(=O)N3CC=C(c4ccccc4)CC3)c(=O)c2cc1OC | 32* | -2 | 0 | -8 | -4 | 2
COc1ccc(NC(=O)CN(C)CC(=O)Nc2sc3c(c2C#N)CCC3)cc1 | 34* | -13 | 0 | -5 | 1 | 21
CCCCc1nc2sc3c(=O)n(N)cnc3c2c2c1CCC2 | -3 | 19 | 1 | 9 | -7 | -6
Cc1ccc2c(c1)[C@H]1[C@H](CO2)[C@H](c2ccccc2)[C@]2(C)C(=O)Nc3ccccc3C(=O)N12 | 86* | -5 | 0 | -38 | -9 | -9
Cc1nc2nc(SCC(=O)NCCCN3CCCCCC3)nn2c(C)c1Cc1ccccc1 | 77* | 13 | 0 | -38 | -12 | -13
O=S1(=O)CCC(NC(=S)Nc2ccccc2)C1 (stereo not given) | -34 | 22 | 1 | 29* | 2 | -15
Cc1ccc(OCC(=O)Nc2cccc(S(=O)(=O)N3CCCC3)c2)cc1C | 3 | -1 | 4 | -2 | -4 | -6
CC(C)Oc1ccc(C(CCNCc2ccc(O)cc2)c2ccccc2)cc1 (stereo not given) | 11 | 2 | 21* | -10 | -4 | 15
CN(C)CC(c1ccccc1)c1ccccc1 | -15 | 18 | 2 | 5 | -9 | -4
COc1ccc(OC)c(NS(=O)(=O)c2cccc3cccnc23)c1 | -13 | 10 | 2 | 8 | -4 | -4
CCc1nnc(NC(=O)[C@@H](NC(=O)c2cc(OC)cc(OC)c2)C(C)C)s1 | 0 | 0 | -1 | 4 | -11 | -3
CC(C)c1ccc(C(=O)NNC(=O)c2ccncc2)cc1 | -5 | 23 | 0 | 7 | -3 | -9
CC1CCc2nc3sc4c(c3c(N)c2C1)CCCC4 (stereo not given) | 2 | 12 | 0 | -13 | -12 | 0
c1ccc(Oc2cc(-c3ccccc3)nc(-c3ccccc3)n2)cc1 | 9 | -7 | 0 | 26* | -2 | 3
Cc1cc(Nc2ccccc2)nn1C(=O)c1ccc(Br)cc1 | 5 | -8 | 0 | -1 | -4 | 25*
O=C(NC(=S)NCCC1=CCCCC1)c1ccccc1Br | -2 | 19 | 3 | -6 | -14 | -7
CC(=O)N1CCN(C(=O)c2[nH]c(C(F)(F)F)nc2-c2ccccc2)CC1 | -24 | 8 | 1 | 3 | -1 | -10
CCN(Cc1ccccc1)C(=O)COC(=O)Cc1c[nH]c2ccccc12 | 3 | -13 | 5 | 0 | -3 | 25*
SMILES | M1 antag | CHO-K1 Ca PAM | M1 ag parental | M1 PAM | CHRM1 agonist | CHO-K1 Ca antag
COC1C(O)C(O)C(O)C(O)C1O (stereo not given) | -16 | 7 | 0 | 14 | 0 | 5
COc1cc(/C=N/OCC(=O)Nc2cc(C)on2)ccc1OCc1ccccc1 | 4 | 3 | 20* | 2 | -4 | 10
CCOCCCNC(=O)c1c(C)[nH]c(C(=O)OCC)c1C | -1 | 1 | 0 | 3 | -4 | 10
CCOC(=O)c1[nH]c(C)c(/C(O)=C2\C(=O)C(=O)N(CCCN(CC)CC)C2c2cccnc2)c1C (stereo not given) | -11 | 10 | 1 | 5 | -6 | -5
O=C(Nc1cccc(Cl)c1)ON=C1c2ccccc2-c2ccccc21 | 29* | -15 | 2 | -16 | -9 | 21
Cc1nc(Cc2nnc(SCC(=O)N3c4ccccc4NC(=O)C3(C)C)o2)cs1 | -1 | -13 | 0 | 1 | -2 | -1
O=C(Nc1ccccc1Cl)c1ccc2c(=O)n3c(nc2c1)CCC3 | 1 | 16 | 1 | 2 | -1 | -21
O=C(Nc1cccnc1)Nc1cc(Cl)cc(Cl)c1 | 15 | -13 | 14 | -3 | 6 | 37*
Cc1cc(N2CCCCCC2)nc(-c2ccccc2O)n1 | 11 | 9 | 0 | -9 | -5 | -8
Cc1sc(NC(=O)CSC2=NCCS2)nc1-c1ccccc1 | -24 | 6 | 0 | -2 | -4 | 1
CCc1ccc(NC(=O)C(C)OC(=O)/C=C/c2ccc(O)c(OC)c2)cc1 (stereo not given) | -4 | -12 | 25* | -7 | 34* | -8
CCN(C[C@H]1N[C@@](Cc2ccccc2)(C(=O)OC)[C@H]2C(=O)N(C)C(=O)[C@@H]12)C(=O)c1ccccc1 | 0 | 11 | 1 | 2 | -3 | 2
CC1=NN(c2ccccc2)C(c2ccco2)C1 (stereo not given) | -15 | 6 | 0 | 10 | -1 | -8
Cc1ccc(OCC(=O)c2cc(C)n(CC(F)(F)F)c2C)c([N+](=O)[O-])n1 | -4 | -2 | 3 | 8 | 1 | -7
C=CCN(C(=O)c1ccc2snnc2c1)c1ccccc1 | -19 | 29 | 1 | 17 | -10 | -5
